# Measured values: paper PMC4336329 (PLoS ONE, 2015)
# Among all 310,000 compounds or so, about 14,000 (4.5%) showed an effect of 50% or more. Effects have a minus sign here. This is one part of a sample in which strong results are shown more often than they occur.
# Molecular target: human ether-à-go-go-related gene (hERG) potassium channel (human, UniProt Q12809)
# Experiment: primary screen, population patch clamp on CHO cells stably expressing hERG; higher = less effect of the substance
# 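Note: peak tail current of the secondary pulse compared with the same well before compound.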
# human ether-à-go-go-related gene (hERG) potassium channel, sequence (Q12809 whole entry, looked up): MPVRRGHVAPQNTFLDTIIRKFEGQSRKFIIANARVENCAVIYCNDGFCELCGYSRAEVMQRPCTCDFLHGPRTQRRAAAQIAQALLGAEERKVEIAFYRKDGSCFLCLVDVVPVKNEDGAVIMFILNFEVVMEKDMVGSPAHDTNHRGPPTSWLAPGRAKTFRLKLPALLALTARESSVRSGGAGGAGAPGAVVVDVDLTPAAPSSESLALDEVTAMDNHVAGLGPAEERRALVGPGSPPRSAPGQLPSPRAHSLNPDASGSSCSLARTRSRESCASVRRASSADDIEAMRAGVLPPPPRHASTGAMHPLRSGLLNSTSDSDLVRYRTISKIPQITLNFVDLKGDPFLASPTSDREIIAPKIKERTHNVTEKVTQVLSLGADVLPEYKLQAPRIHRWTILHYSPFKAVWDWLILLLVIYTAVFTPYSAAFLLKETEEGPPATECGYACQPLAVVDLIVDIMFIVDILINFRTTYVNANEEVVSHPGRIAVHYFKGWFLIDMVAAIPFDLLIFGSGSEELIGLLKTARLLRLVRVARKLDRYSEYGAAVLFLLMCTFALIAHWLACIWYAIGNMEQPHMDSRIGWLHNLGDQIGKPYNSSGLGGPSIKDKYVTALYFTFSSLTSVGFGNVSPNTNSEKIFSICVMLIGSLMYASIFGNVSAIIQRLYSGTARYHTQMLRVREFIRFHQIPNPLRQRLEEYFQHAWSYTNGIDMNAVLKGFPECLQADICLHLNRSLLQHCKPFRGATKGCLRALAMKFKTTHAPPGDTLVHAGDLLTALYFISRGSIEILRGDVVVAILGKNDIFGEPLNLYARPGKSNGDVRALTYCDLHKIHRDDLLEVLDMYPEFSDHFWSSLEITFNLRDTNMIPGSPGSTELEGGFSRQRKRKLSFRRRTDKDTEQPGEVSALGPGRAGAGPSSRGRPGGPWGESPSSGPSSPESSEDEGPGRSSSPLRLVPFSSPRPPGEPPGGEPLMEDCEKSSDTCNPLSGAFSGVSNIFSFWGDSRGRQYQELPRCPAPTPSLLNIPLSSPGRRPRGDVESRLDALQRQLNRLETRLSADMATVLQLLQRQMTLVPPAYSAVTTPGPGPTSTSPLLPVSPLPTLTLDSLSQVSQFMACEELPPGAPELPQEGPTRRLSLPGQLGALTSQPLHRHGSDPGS
row,SMILES,"hERG current change (%, negative = inhibition) at 10uM [%]"
1,COc1cc(N2C(=O)c3ccccc3C2=O)c(Cl)cc1C(=O)OCC(=O)NCc1ccco1,-56.1
2,COCCn1c(SCC(=O)N2CCCCCC2)nc2c([nH]c3ccccc32)c1=O,-5.06
3,COC(=O)c1cc(CSc2nnc(NC3CCCCC3)s2)oc1C,-10.1
4,Cc1ccc(C(=O)N2CCN(c3ccc(NC(=O)c4cccnc4Cl)cc3)CC2)cc1,-27.8
5,Cc1ccccc1C1c2[nH]c3ccccc3c2CCN1C(=O)c1ccc(=O)n(C)n1 (stereo not drawn),-10.6
6,CN(C(=O)c1cccc(Cl)c1)C1CCCN(Cc2ccccc2F)C1 (stereo not drawn),0.373
7,Cc1nn(C(=O)c2ccco2)c(C)c1Sc1ccc([N+](=O)[O-])cc1,20.8
8,CCOC(=O)c1ccccc1NC(=O)c1cccc2c1C(=O)N(C1CCN(C(=O)OCC)CC1)C2,-30.4
9,Cc1ccc(C(=O)NCCNC(=O)CN2CCCC2)cc1,5.16
10,COc1ccc(N2CC(C(=O)Nc3c(C(N)=O)oc4ccccc34)CC2=O)cc1 (stereo not drawn),-15
11,CCc1nnc(NC(=O)CSc2nnc(-c3cccnc3)n2C)s1,13.6
12,Cc1cccc(NC(=O)CN2CCN(C(=O)C(C)Oc3ccc(C#N)cc3)CC2)c1C (stereo not drawn),-76.9
13,Cc1ccc(C(=O)N/C(=C/c2ccc(-c3ccc([N+](=O)[O-])cc3)o2)C(=O)NCCCN(C)C)cc1,-73.7
14,CNC(=O)c1c(I)c(C(=O)NCC(=O)Nc2c(I)c(C(=O)O)c(I)c(C(=O)NCCO)c2I)c(I)c(N(C)C(C)=O)c1I,6.45
15,O=C(Nc1ccc(C(=O)N2CCN(c3ccccn3)CC2)cc1)c1ccc(Br)o1,-66.7
16,C=CCN(CC=C)C(=S)NCCc1ccc(OC)c(OC)c1,-3.41
17,O=C(NCCOC(=O)c1ccccc1)c1ccccc1,10.2
18,COc1ccccc1NC(=O)CSCc1cc(=O)n2ccsc2n1,13.3
19,COc1ccccc1/C=C/C(=O)NC(=S)N(C)C1CCCCC1,1.35
20,CCOc1ccc(NCc2cccn2-c2nnc(N3CCC(C(=O)NCCCN4CCCCC4CC)CC3)s2)cc1 (stereo not drawn),-68
21,O=C(Cn1nnc(-c2ccccc2F)n1)OCC(=O)c1ccccc1,10.9
22,CCC1Oc2ccc(C)cc2N(CC(=O)NCCCN2CCN(Cc3ccccc3)CC2)C1=O (stereo not drawn),-53.9
23,CC1(C)CC(=O)C2=C(C1)N(c1ccccc1)C(=O)CC2c1ccsc1 (stereo not drawn),-14.4
24,O=C1CC2(CCN(C(=O)COc3ccc(Cl)cc3)CC2)Oc2ccccc21,-85.8

row,SMILES,"hERG current change (%, negative = inhibition) at 10uM [%]"
1,CC(=O)c1ccc(NC(=O)C(C)OC(=O)c2ccc(NS(=O)(=O)c3ccc(F)c(F)c3)cc2)cc1 (stereo not drawn),-6.98
2,COc1cc2c(cc1OC)C(C)N(C(=O)Nc1cc(C)cc(C)c1)CC2 (stereo not drawn),4.95
3,O=S(=O)(c1ccc(Oc2ncnc3scc(-c4ccccc4)c23)cc1)N1CCOCC1,-0.503
4,Nc1ccc(Cl)c(S(=O)(=O)Nc2ccc(Cl)cc2)c1,17.3
5,O=C(NCS(=O)(=O)c1ccccc1)c1ccccc1,-0.415
6,CC(Cc1ccccc1)[n+]1cc(/N=C(\[O-])Nc2ccccc2)on1 (stereo not drawn),-17.4
7,Cc1nn(C)cc1C(=O)NNC(=S)Nc1ccc(Cl)cc1,12.6
8,COC(=O)CCCC(=O)N1CCC(CCC(=O)NC2CC2)CC1,16.6
9,O=C(N/N=C/c1coc2ccccc2c1=O)c1ccccc1,10.6
10,COc1cccc(-c2nc(N3CCCC3)c3ccccc3n2)c1O,-5.65
11,COc1ccc(CC(=O)N2CCC(n3nccc3NC(=O)C3CC3)CC2)cc1,13.7
12,COc1ccc(Nc2ccnc3ccccc23)cc1.Cl,-33.8
13,OCC1(Cc2ccc(Cl)cc2)CCN(CC2CC=CCC2)CC1 (stereo not drawn),-76.7
14,Cn1ncc2c(NCc3ccccc3)ncnc21,-11
15,Cc1ccc(CSCc2ccc(C(=O)O)o2)cc1,21.8
16,COc1cc(NC(=O)CN2CCN(S(=O)(=O)c3ccc(C(C)C)cc3)CC2)cc(OC)c1,-11.5
17,CCN1/C(=C/c2ccc3ccccc3[n+]2CC)C=Cc2ccccc21.[Cl-],-82.5
18,Cc1ncc(CN2CCC(CO)(Cc3ccccc3)CC2)s1,-7
19,Cc1ccc(-n2c(N)c(C(=O)N3CCN(C)CC3)sc2=S)cc1,-30.4
20,CCOc1ccc2nc(N3CCCCCC3)sc2c1,-19.2
21,CCN(CC)CCN(C(=O)c1ccc2c(c1)CCCC2)c1nc2ccc(F)cc2s1.Cl,-1.94
22,COc1ccc2[nH]c(=O)c(CN(C(=O)C(C)C)c3ccccc3OC)cc2c1,-2.54
23,CCN1CCN(Cc2cccc(Oc3ccc(Cl)cc3)c2)CC1,-56.9
24,Cc1cc(C2(c3ccc(O)c(C)c3)C(=O)N(C)c3ccc(Br)cc32)ccc1O,-2.28

row,SMILES,"hERG current change (%, negative = inhibition) at 10uM [%]"
1,Cc1c(C(=O)N2CCN(c3ccccc3)CC2)sc2nc3n(c(=O)c12)CCC3,6.84
2,Cc1c(NC(=O)/C(C#N)=C/c2c(Oc3ccccc3)nc3ccccn3c2=O)c(=O)n(-c2ccccc2)n1C,5.93
3,CC(C)CNC(=O)C(=O)NCCCN1CCOCC1,-61.6
4,O=C(N/N=C/c1ccccc1O)C1CC(=O)N(c2ccc(Cl)cc2)C1 (stereo not drawn),8.21
5,COc1ccc2nc(NC(=O)C34CC5CC(CC(NC(C)=O)(C5)C3)C4)sc2c1,-11.1
6,O=C(CN1CCCCCC1)Nc1ccc(Cl)cn1,1.45
7,CC(=O)Oc1ccc2oc(C)c(C(=O)N3CCOCC3)c2c1,-8.91
8,Cc1ccc(C)c(S(=O)(=O)N2CCCOC2CNC(=O)C(=O)NCc2ccco2)c1 (stereo not drawn),11.6
9,CCCOc1ccc(N2C(=O)CC(N(CCc3ccc(OC)c(OC)c3)C(=O)c3ccccc3)C2=O)cc1 (stereo not drawn),-74.9
10,CCOC(=O)N1CCN(C(=O)C(CC(C)C)NS(=O)(=O)c2ccc(C)cc2)CC1 (stereo not drawn),-4.14
11,O=[N+]([O-])c1cccc(S(=O)(=O)Nc2ccc(S(=O)(=O)N3CCCC3)cc2)c1,2.95
12,O=C(Nc1ccnn1C1CCN(Cc2cccc(OCCO)c2)CC1)C1CCOC1 (stereo not drawn),-2.98
13,CC(=O)Nc1ccc(S(=O)(=O)N2CCN(c3nc(C)cc(C)n3)CC2)cc1,5.68
14,COC(=O)CSc1nnc(-c2ccoc2C)n1-c1ccc(OC)cc1,-18.3
15,NC(=O)CN1C(=O)C(=O)N(Cc2ccccc2Cl)C1=O,8.45
16,CCCNc1c(NS(=O)(=O)c2ccc(C3CCCCC3)cc2)c(=O)oc2ccccc12,21.9
17,CC(=O)Nc1ccc(NC(=O)CSc2nnnn2C2CCCCC2)cc1,-8.79
18,CCOC(=O)N1CCN(S(=O)(=O)c2ccc(C)cc2)C1c1ccc(OC)cc1 (stereo not drawn),-11.9
19,CC(C)(C)NC(=O)c1ccc2c(c1)N(CC(=O)NC1CCCC1)C(=O)C(C)(C)O2,8.72
20,Cl.O=C(CCN1CCCC1)Nc1ccc(Br)cc1,-15.7
21,CCOCCN1CCN(c2nnc3n2-c2ccc(Cl)cc2C(c2ccccc2Cl)=NC3)CC1.O=CO,-76.5
22,CCn1nnc(NC(=O)c2cc3ccccc3o2)n1,4.36
23,Cc1nn(C)c(C)c1/C=C(/C(=O)C(C)(C)C)n1cncn1,28.5
24,CC(=O)NNC(=O)CSc1nnc(-c2ccccc2)c(-c2ccccc2)n1,19.4

row,SMILES,"hERG current change (%, negative = inhibition) at 10uM [%]"
1,CCOC(=O)c1[nH]c(C)c(C(=O)Nc2ccccc2F)c1C,-11.2
2,CCOC(=O)N1CCC(N2Cc3cccc(C(=O)Nc4ccccc4OC)c3C2=O)CC1,-79.2
3,CN(C)C(=S)c1ccc2ccccc2n1,17.1
4,CCOc1cc(C)c(C(C)C)cc1S(=O)(=O)n1ccc(C)n1,-29.4
5,Cc1onc(-c2ccccc2)c1-c1nnc(CN2CCN(S(=O)(=O)c3ccccc3F)CC2)o1,-28.4
6,COc1cc(S(=O)(=O)NCC2CCCO2)c(OC)cc1Cl (stereo not drawn),10.6
7,COc1ccc(N2C(=O)CC(N3CCN(C4CCc5ccccc5C4)CC3)C2=O)cc1 (stereo not drawn),-61.7
8,CSc1ccc(CCNC(=O)C2CCCN(c3ncnc4c3nc3n4CCCCC3)C2)cc1 (stereo not drawn),-61.8
9,Cc1ccccc1-c1nc(CS(=O)(=O)CC(=O)NCCN2CCCC2)c(C)o1,-10.4
10,COc1ccccc1Cn1c(=S)[nH]c2ccccc2c1=O,32.7
11,CCN(Cc1ccccc1)S(=O)(=O)c1ccc(C(=O)N(CCCN(C)C)c2nc3cc(C)cc(C)c3s2)cc1.Cl,-4.15
12,CCC(C)N(C)Cc1cccc(C2(O)CCN(S(=O)(=O)c3ccc(F)cc3)CC2)c1 (stereo not drawn),-69.3
13,CCOc1cc(C(=O)Nc2ccc(S(=O)(=O)Nc3cc(C)on3)cc2)cc(OCC)c1OCC,-0.904
14,O=C(N/N=C/c1cccnc1)c1ccccc1OCc1cccc(Br)c1,-17.1
15,Cc1cc(=O)oc2ccc(OCC(=O)N(Cc3ccc(F)cc3)Cc3ccco3)cc12,-58.8
16,OCC1(Cc2ccccc2)CCN(Cc2cnc(-c3ccc(Cl)cc3)nc2)CC1,-47.1
17,CCOC(=O)C1(Cc2cccc(OC)c2)CCN(Cc2cnc(SC)nc2)CC1,-27
18,CCN(CC1CCCN(CCc2cccc(F)c2)C1)C(=O)c1cc(C)oc1C (stereo not drawn),-66.8
19,COc1cccc(OCC(O)CN2CCc3ccccc3C2)c1.Cl (stereo not drawn),-71.1
20,Cc1oc2c(Cl)c(Cl)c(O)c(CN(C)C)c2c1C(=O)c1ccc(Cl)cc1,-1.39
21,Clc1ccc(N2CCN(/N=C/c3cccnc3)CC2)cc1,-1.21
